# TrxR1 inh: blocks rat thioredoxin reductase 1. O89049. recombinant rTrxR1, NADPH fluorescence consumption, selenite substrate. Potency, µM (titrated, usually from 114 µM), usual class: inhibitors. hit rate 1% among 390,000; note: nearly all actives have a fitted effect of over 65% in size
#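 Rat TrxR1 (90 nM in the dispensed reagent) was pre-reduced with 400 uM NADPH for 5 min at room temperature, then incubated with compound for 15 min. After 400 uM selenite was added, NADPH fluorescence (Ex 340/Em 450 nm) was followed for 8 min.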
# PKM2 act: PKM2 (human) enzyme activation; P14618; purified PKM2, Kinase-Glo ATP luminescence, activation; response scale: 0% is enzyme alone, no compound; Potency, µM (doses to about 57.5 µM), hits mostly activators; hit rate 0.34% among 260,000; AID 1631; note: nearly all actives have a fitted effect of over 55% in size
#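 Purified hPK-M2 (>95%) run at intermediate activity with 0.1 mM ADP and 0.5 mM PEP in 50 mM imidazole pH 7.2, KCl, MgCl2; 1 h room temperature. ATP formed read by Kinase-Glo luminescence; normalized to uninhibited and no-enzyme controls.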
# TrxR1 substrate: substrates of rat thioredoxin reductase 1. AID 588456. O89049. hit rate 0.01% among 390,000. Potency, µM (series often up to 114 µM). purified TrxR1 substrate turnover, NADPH consumption readout; note: nearly all actives have a fitted effect of over 50% in size
#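 Rat TrxR1, dispensed at 90 nM, was prereduced with 400 uM NADPH (final) for 5 min at ~22 deg C, then incubated with compound 15 min before 400 uM selenite. A first-read NADPH fluorescence drop versus no-compound background flagged substrates.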
# mIDH1 inhibitor: blocks human mutant IDH1 R132H enzyme | hit rate 0.093% among 390,000 | O75874 | Potency, µM (doses to about 76.6 µM), usual class: inhibitors | IDH1-R132H enzyme, NADPH consumption, diaphorase/resazurin fluorescence; note: nearly all actives have a fitted effect of over 65% in size
# Target sequence (O75874 whole entry R132H, stated change not applied): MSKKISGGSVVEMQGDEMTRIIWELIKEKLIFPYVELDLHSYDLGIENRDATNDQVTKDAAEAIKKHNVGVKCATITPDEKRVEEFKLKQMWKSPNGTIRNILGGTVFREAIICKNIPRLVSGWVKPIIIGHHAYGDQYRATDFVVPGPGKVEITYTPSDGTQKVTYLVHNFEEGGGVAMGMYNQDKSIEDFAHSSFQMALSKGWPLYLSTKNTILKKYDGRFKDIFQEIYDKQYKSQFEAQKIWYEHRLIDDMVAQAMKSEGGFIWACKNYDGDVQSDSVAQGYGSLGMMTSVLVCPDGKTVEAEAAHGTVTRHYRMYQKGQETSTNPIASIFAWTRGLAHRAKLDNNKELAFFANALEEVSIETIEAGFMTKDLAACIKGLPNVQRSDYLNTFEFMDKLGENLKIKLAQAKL
#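 IDH1-R132H (0.5 ug/mL) preincubated 30 min with compound, then NADPH (0.016 mM) and alpha-KG (2 mM) added; 80 min at RT, pH 7.5. Remaining NADPH coupled via diaphorase/resazurin to fluorescence (540/590 nm); concentration-response curves normalized to no-enzyme control.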
# Anesthetic bind: binds horse apoferritin like a general anesthetic | P02791 | apoferritin/1-aminoanthracene competitive binding, fluorescence | Potency, µM (doses to about 77.5 µM), most hits filed as inhibitors | hit rate 0.074% among 350,000 | AID 485281; note: nearly all actives have a fitted effect of over 20% in size
# Target sequence (P02791 2-175 limits assumed): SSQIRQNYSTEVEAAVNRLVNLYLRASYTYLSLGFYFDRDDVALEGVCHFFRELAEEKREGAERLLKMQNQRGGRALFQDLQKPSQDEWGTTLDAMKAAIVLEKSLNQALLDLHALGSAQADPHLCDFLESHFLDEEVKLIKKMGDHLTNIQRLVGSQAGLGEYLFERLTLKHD
#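 Read-out: endpoint 1-AMA fluorescence, excitation 380 nm and emission 535 nm, after compounds sit 10 min at room temperature with 10 uM horse-spleen apoferritin in 50% saturated 1-AMA/PBS. Values come from four-parameter Hill fits.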
# GALK inhibitor: blocks human galactokinase activity; Purified GALK, Kinase-Glo residual ATP luminescence; hit rate 0.007% among 270,000; Potency, µM (top dose mostly 57.5 µM), most hits filed as inhibitors; AID 1868
#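 Kinase-Glo Plus luminescence measured ATP left after a 1 h room-temperature reaction. The reaction used 5 nM GALK, 100 uM galactose and 35 uM ATP at pH 8.0 (20 mM HEPES, 5 mM MgCl2, 60 mM NaCl, 1 mM DTT, 0.01% BSA).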
# Numbers stand for hits; 0 = inactive; ? = inconclusive; - = no result given; [ ] = another dose, or the depositor's remark. A selection: hits, their analogues and other compounds. The true share with any hit is near 1.3%. Calls come from the whole dose curve; as a rule, active = well fitted curve in the direction sought with a large enough effect; inconclusive = small, poorly fitted or top-dose-only effect, or another doubt; inactive = no such curve, though single readings can be large; an effect the other way counts as inactive or inconclusive.
SMILES,TrxR1 inh,PKM2 act,TrxR1 substrate,mIDH1 inhibitor,Anesthetic bind,GALK inhibitor
CCOC(=O)COc1ccc2ccccc2c1/C=C/[N+](=O)[O-],7.1µM,?,0,0,0,0
O=C(CCc1nc2ccccc2[nH]1)N1CCN(C(=O)c2ccco2)CC1,0,0,0,0,0,-
CCn1cc(C(=O)NCc2ccc(C)o2)c2cc(OC)c(OC)cc2c1=O,22µM,14µM,0,0,0,0
CCC(=O)Oc1ccc2oc(=O)cc(C)c2c1,0,0,0,0,0,0
CCCCNC(=O)c1ccc2nc(-c3ccco3)c(-c3ccco3)nc2c1,2.8µM,0,0,0,0,0
O=C(COc1ccccc1)NCCc1csc(-c2ccc(Cl)cc2)n1,0,-,0,0,?,-
CC(=O)N1CCc2cc(CNS(=O)(=O)c3ccc(Cl)s3)ccc21,0,-,0,0,0,-
Cc1ccc(-c2ccc(=O)n(CC(=O)Nc3ccc(C)cc3Cl)n2)cc1,0,-,0,0,10µM,-
CC(=O)Nc1ccc(/C=C2\C=Cc3ccccc32)cc1,?,-,0,-,-,-
CCN(CC)Cc1c(NC(=O)c2ccccc2)sc(C)c1C,7.1µM,0,0,0,0,0
Cc1ccc(C)c(C(=O)C[n+]2cccc(Br)c2)c1,0,-,0,-,-,-
COC(=O)C1=C(C)N(Cc2ccco2)C(=O)/C1=C\c1ccc([N+](=O)[O-])cc1,20µM,?,0,0,0,0
COc1ccc(-c2nc(S(=O)(=O)c3ccccc3)c(N3CCOCC3)o2)cc1,40µM,0,0,0,0,0
C=CCC(Nc1ccccc1)C12C=CC(O1)C(C(=O)OC)=C2C(=O)OC (configuration not stated),7.9µM,0,0,0,0,0
CCCN(C(=O)c1cc(-c2ccco2)nc2ccccc12)c1c(N)n(Cc2ccccc2)c(=O)[nH]c1=O,28µM,-,0,0,-,-
Cc1ccc(S(=O)(=O)c2nc(-c3ccccc3)oc2N2CCCC2)cc1,6.3µM,-,0,0,-,-
O=C(COc1ccccc1)NC1CCCCCCC1,0,0,0,0,45µM,0
Oc1ccc2ccccc2c1SSc1c(O)ccc2ccccc12,?,-,0,-,-,-
COc1cccc(CN2CC(C(=O)NCCc3ccc(C)o3)CCC2=O)c1 (configuration not stated),20µM,-,0,0,0,0
CC(NC(=O)/C=C/c1ccco1)c1nc2ccccc2n1Cc1cccc(Cl)c1 (configuration not stated),14µM,?,0,0,0,0
COc1ccc(CCNC(=O)/C=C/c2ccco2)cc1OC,7.9µM,0,0,0,0,-
COc1ccc(/C=N/NC(=O)CNC(=O)/C=C/c2ccco2)cc1OC,32µM,0,0,0,0,0
C#CCOCCOCCOCCNc1nc(N2CCN(C(=O)[C@H](Cc3cc4ccccc4[nH]3)n3cc(C(N)CC(C)C)nn3)CC2)nc(N2CCN(C(=O)[C@H](CCC(=O)O)n3cc(C(N)[C@H](C)CC)nn3)CC2)n1 (some centres not stated),?,0,0,0,0,0
COC(C/C=C\[C@@H](O)[C@@H](C)OCc1ccccc1)OC,0,-,0,0,-,-
C=CCn1c(SCc2ccccc2)nc2scc(-c3ccc(C)o3)c2c1=O,?,0,0,0,0,0
SMILES,TrxR1 inh,PKM2 act,TrxR1 substrate,mIDH1 inhibitor,Anesthetic bind,GALK inhibitor
O=C(Oc1ccccc1[N+](=O)[O-])c1cccnc1,14µM,0,0,0,0,0
COc1cccc(OCC(=O)NCCS(=O)(=O)N2CCN(c3ccccc3F)CC2)c1,0,-,0,0,0,-
CC(NC(=O)Cn1nc(-c2ccccc2)c2ccccc2c1=O)c1ccccc1 (configuration not stated),0,0,0,0,14µM,-
CCCN(c1c(C)n(C)n(-c2ccccc2)c1=O)S(=O)(=O)c1ccc(C)cc1,0,-,0,0,0,-
O=C(N/C(=C\c1ccco1)C(=O)N1CCCC1CO)c1ccccc1 (configuration not stated),39.8µM,-,0,0,0,0
O=C(C1CCCO1)N1CCN(Cc2c(O)ccc3ccccc23)CC1 (configuration not stated),7.1µM,0,0,0,?,0
Cn1nnnc1SCCCNCc1cccc(OCc2ccccc2)c1,0,-,0,0,0,-
COc1ccc(-n2cc(C(=O)Nc3ccccc3C#N)c3ccccc3c2=O)cc1,0,-,0,0,0,-
CC(C)(C)n1ncc2c(=O)n(Cc3ccc(Cl)cc3C(F)(F)F)cnc21,0,-,0,-,-,-
O=C1[C@@H]2C(c3cccnc3)=NO[C@@H]2C(=O)N1c1ccc(Br)cc1,28µM,0,0,0,0,0
COc1cccc(C2=C(C(C)=O)Sc3nncn3N2C(C)=O)c1,0,-,0,?,0,-
COc1ccc(-n2c(SCC(=O)NCC3CCCO3)nc3ccccc32)cc1 (configuration not stated),0,0,0,0,0,0
CC(C)CC(=O)/C(=C/c1ccc(N(C)C)cc1)n1cncn1,0,-,0,0,0,0
COc1cccc(C(=O)NC(=S)Nc2ccc(N(C)C)cc2)c1,20µM,0,0,0,0,0
COc1cccc2cc(C(=O)C3=C(O)C(=O)N(c4cc(C)on4)C3c3cccs3)oc12 (configuration not stated),50.1µM,0,0,0,?,0
CC1(C)CC(=O)c2cc(C(=O)Nc3cccc4ccccc34)c(=O)[nH]c2C1,0,-,0,-,-,-
C[C@@H](NC(=O)/C(C#N)=C/c1ccc(O)c(O)c1)c1ccccc1,0,-,?,0,-,-
c1csc(C2C3=C(Nc4ncnn42)c2ccccc2OC3)c1 (configuration not stated),79µM,0,0,0,0,0
CC(C)(C)n1ncc2c(=O)n(Cc3ccc(C#N)c(F)c3)cnc21,0,-,0,-,-,-
CCN1CCCn2c1nc1c2c(=O)n(C)c(=O)n1C,79µM,0,0,0,0,0
CCCCCCc1ccc(OC(=O)c2ccncc2)cc1,0,-,0,0,0,-
COc1ccccc1N1CCN(C(=O)CSc2nc3ccccc3nc2Cc2ccccc2)CC1,0,-,0,0,0,-
Nc1c(-c2nc(-c3cccs3)no2)nnn1-c1cccc(F)c1,0,-,0,0,0,-
Cn1nnc2c(N3CCN(c4cccc(Cl)c4)CC3)ncnc21,0,-,0,0,0,-
O=C(CCc1ccccc1)Nc1cc(Cl)ccc1O,0,0,0,0,5.6µM,0
O=C(O)CCC(=O)c1ccc2c(c1)OCCO2,0,?,0,0,0,0
COC(=O)C1=C(O)/C(=C\c2ccc(CNS(=O)(=O)c3ccccc3)o2)N=C1C,?,0,0,0,0,0
COc1ccccc1C(=O)OCC(=O)Nc1ccc(N2CCCCC2)cc1,0,-,0,-,-,-
Cc1cc(-c2nnc(-c3ccccc3)c(-c3ccccc3)n2)c(C)o1,32µM,0,0,0,?,0
Cc1ccc(S(=O)(=O)c2nc(Cc3ccccc3)oc2N2CCOCC2)cc1,4.47µM,-,0,0,-,-

# Bioassay records as filed in PubChem BioAssay.
